Screening results as filed in PubChem BioAssay.
Rows were chosen to be rich in hits. Some 3.8% of all compounds tested hit in one or more screens of this group.
Shn3 3UTR inh – inhibitors of Schnurri-3 3'UTR reporter in osteoblasts; 360,000 compounds, 0.52% hits; Clone20 osteoblast Shn3 3'UTR firefly luciferase, 24 h; inhibition, % at 12.5 µM;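 active = mean inhibition of at least 75% with every replicate also reaching 75%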
697 NFkB inh – inhibitors of the PMA/ionomycin-induced NF-kB reporter in 697 B cells; 697 B-cell NF-kB luciferase reporter, 16 h; inhibition, % at 4 µM; 330,000 compounds, 0.33% hits; AID 435022; in the data active = inhibition above about 35%
Gli-Sufu antag – blocks Gli-Sufu signaling in a luciferase reporter. 340,000 compounds, 0.74% hits. Sufu-KO-LIGHT fibroblasts, Gli luciferase reporter luminescence. inhibition, % at 5 µM;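 active = inhibition above about 55%, limit read from the data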
Jurkat NFkB inh – lowers PMA/ionomycin-induced NF-kB signal in Jurkat cells; PMA/ionomycin-induced NF-kB luciferase reporter, luminescence; inhibition, % at 4 µM; 330,000 compounds, 0.53% hits; in the data active = inhibition above about 50%
Mdm2 MdmX PPI – disrupts the human Mdm2-MdmX interaction; SaOS-2 split-luciferase Mdm2/MdmX complementation, luminescence; inhibition, % at 8 µM; 330,000 compounds, 3% hits; AID 485346;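 active = inhibition of at least 50% at 8 µM in the primary screen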
Jurkat NFkB conf – inhibitors of the PMA/ionomycin-induced NF-kB reporter in Jurkat cells, retest | shares compounds with Jurkat NFkB inh | Jurkat NF-kB luciferase, 16 h | inhibition, % at 4 µM | 2,700 compounds, 27% hits;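 active = inhibition reaching about 45% at 4 µM in either replicate, limit read from the data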
697 NFkB conf – lowers PMA/ionomycin-induced NF-kB signal in 697 B cells; inhibition, % at 4 µM; shares compounds with 697 NFkB inh; 697 B-cell NF-kB luciferase, 16 h; 2,000 compounds, 35% hits; in the data active = inhibition mostly above about 28%, no sharp cut-off; inactive = mostly below about 22%
Mdm2 MdmX conf – human Mdm2/MdmX binding inhibition, confirmed | inhibition, % at 8 µM | AID 489028 | 10,000 compounds, 55% hits | shares compounds with Mdm2 MdmX PPI | luminescent assay; in the data active = inhibition above about 40%
FLuc counter – inhibits full-length luciferase, flagging false Mdm2/MdmX hits. 6,200 compounds, 77% hits. SaOS-2 full-length luciferase counterscreen, luminescence. inhibition, % at 8 µM. shares compounds with Mdm2 MdmX PPI;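 active = mean inhibition at 8 µM reaching about 37%, which flags the compound as non-specific, limit read from the data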;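 also: p53-null SaOS-2 cells with luciferase driven by a doxycycline-inducible promoter; compound on cells about two nights before reading with doxycycline added after day one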
Large screens that a line does not name were inactive (follow-up assays come after a bar, where shown); ! = a repeat was not active.

CCOc1ccc2c(c1)C(C)=CC(C)(C)N2S(=O)(=O)c1ccc(NC(C)=O)cc1	Gli-Sufu antag 65, Jurkat NFkB inh 56, Mdm2 MdmX PPI 62 | Jurkat NFkB conf 58 | Mdm2 MdmX conf 58 | FLuc counter 113
COC(=O)c1sccc1N/N=C/c1cccc(OC)c1O	none | Jurkat NFkB conf inactive | 697 NFkB conf inactive
C=C(CCC(=O)c1ccccc1)C(=O)c1ccccc1	none (no result: 697 NFkB inh, Jurkat NFkB inh, Mdm2 MdmX PPI)
O=C(CCNC(=O)c1ccccc1)Nc1ccc(Cl)c(S(=O)(=O)N2CCCCC2)c1	none
COC(=O)c1ccccc1-c1c2ccc(=N)cc-2oc2cc(N)ccc12	none | 697 NFkB conf inactive
CCOC(=O)N1CCC(NC(=O)c2ccc3c(c2)N=C(C)c2c(C)ccc(C)c2S3)CC1	Jurkat NFkB inh 64.6, Mdm2 MdmX PPI 68.2 | Jurkat NFkB conf 55.8 | Mdm2 MdmX conf 64.4 | FLuc counter 89.2
O=C1c2cccc3cc([N+](=O)[O-])cc(c23)C(=O)N1CCN1CCCC1	Shn3 3UTR inh 94, Gli-Sufu antag 75, Jurkat NFkB inh 86, Mdm2 MdmX PPI 90 | Jurkat NFkB conf 57 | Mdm2 MdmX conf 96 | FLuc counter 53
Cc1ccc(N=Nc2ccc3ccccc3c2O)cc1	none | 697 NFkB conf inactive
Cc1ccc(OCc2nc(-c3cccs3)no2)c([N+](=O)[O-])c1	none | Jurkat NFkB conf inactive | 697 NFkB conf inactive
Cc1cnc(NC(=O)c2ccc3c(c2)OCCO3)s1	Jurkat NFkB inh 70, Mdm2 MdmX PPI 74 | Jurkat NFkB conf 77 | Mdm2 MdmX conf 80 | FLuc counter inactive
Cc1c(C(=O)N/N=C/c2ccc(N(C)C)cc2)[nH]c2ccc(Cl)cc12	Jurkat NFkB inh 50.4, Mdm2 MdmX PPI 64.7 | Jurkat NFkB conf inactive | Mdm2 MdmX conf 51.3 | FLuc counter 69.2
O=C(Cc1nc(=O)c2ccccc2s1)Nc1ccccc1	none | Jurkat NFkB conf inactive | 697 NFkB conf inactive
O=c1c(-c2ccc(F)cc2)coc2cc(O)ccc12	none | 697 NFkB conf inactive
CCc1ccc(-c2cc(C(=O)N/N=C/c3c[nH]c4ccccc34)[nH]n2)cc1	Jurkat NFkB inh 59.6, Mdm2 MdmX PPI 62.3 | Jurkat NFkB conf inactive | Mdm2 MdmX conf 51.0 | FLuc counter 101.3
COCCNC(=O)c1cccc(OC2CCN(C(C)COc3ccccc3)CC2)c1 (centres undefined)	none
S=C(Nc1ccc(-c2nc3ccccc3[nH]2)cc1)Nc1cccnc1	none | 697 NFkB conf inactive
COC(=O)c1cccc(NC(=O)NC(=O)c2ccc(Cl)cc2)c1	Jurkat NFkB inh 85.9, Mdm2 MdmX PPI 68.9 | Jurkat NFkB conf inactive | Mdm2 MdmX conf 42.8 | FLuc counter 73.0
COc1ccccc1-c1nnc(NC(=O)c2ccc3c(c2)OCO3)s1	Jurkat NFkB inh 57, Mdm2 MdmX PPI 90 | Jurkat NFkB conf inactive | Mdm2 MdmX conf 66 | FLuc counter 85
CCOC(=O)c1[nH]c(C)c(C(=O)Nc2ccccc2C)c1C	Jurkat NFkB inh 53, Mdm2 MdmX PPI 56 | Jurkat NFkB conf inactive | Mdm2 MdmX conf 62 | FLuc counter 49
Cn1nc(-c2ccc(NCCO)c([N+](=O)[O-])c2)c2ccccc2c1=O	none
CS(=O)(=O)N1CCCC(C(=O)Nc2ccccc2)C1 (centres undefined)	none
Cc1ccc(NC(=O)c2ccc3c(c2)OCCO3)cc1	none | 697 NFkB conf inactive
CCOC(=O)C1=C(COC(=O)c2cc(OC)c(OC)cc2[N+](=O)[O-])NC(=O)NC1C (centres undefined)	none
CC1=C(/C=C/C(C)=C/C=C/C(C)=C/C(=O)Nc2ccc(O)cc2)C(C)(C)CCC1	Gli-Sufu antag 69.9!, Jurkat NFkB inh 63.0, Mdm2 MdmX PPI 87.1 | Jurkat NFkB conf inactive | Mdm2 MdmX conf inactive
